# Out of some 69,000 compounds screened, about 8,600 (12%) showed an effect of 50% or more. This is one part of a sample in which strong results are shown more often than they occur.
# Test system: Plasmodium berghei
# Test: Screen against P. berghei liver stage (PbLuc), transformed with Luciferase, at 10uM
# Assay type: functional, HepG2
# Conditions: tested at 10 uM
row,SMILES,INHIBITION [%]
1,CN(Cc1n[nH]c2c1CCCC2)c1nc2c(c(=O)[nH]1)CCNCC2,10.4
2,CCc1cccc(N2CCC(NC(=O)CCNC(N)=O)CC2)c1,5.03
3,COc1cc(CNC(c2ccccc2)c2nccn2C)cc(OC)c1 (centres undefined),-76.15
4,O=C1COC2(CCN(S(=O)(=O)C3CC3)CC2)CN1c1ccsc1,3.25
5,CC(C(=O)Nc1sccc1C(N)=O)N(C)CCOc1ccccc1 (centres undefined),94
6,CN(C)c1nc2c(c(N(C)Cc3n[nH]c4c3CCCC4)n1)CCNCC2,70.2
7,Cc1ccc(CN2CC[C@@H]3[C@@H](CO[C@H]3CN3CCN(C)CC3)C2)cc1,23.3
8,CNC(=O)c1ccc(C2CN(C(=O)c3cnn(C)c3)CCO2)nc1 (centres undefined),29.2
9,CCOCCN1CCCC1CS(N)(=O)=O (centres undefined),61.5
10,CC(C)CC(=O)NS(=O)(=O)c1ccc2c(c1)OCCCO2,-7.81
11,O=C1CCC2(CCNCC2)CN1Cc1nncn1CCc1ccccc1,0.348
12,Cc1noc(C2CCN(C(=O)C3CCCO3)CC2)n1 (centres undefined),35.6
13,Cc1ccc(N2CCc3sc(C(=O)N4CCOCC4)cc32)nn1,-34
14,COc1ccc(CN2CCOC3(CCCN(c4cnccn4)C3)C2)cc1 (centres undefined),44.2
15,O=C1CCNc2cc3c(cc2CN1Cc1ccco1)OCO3,4.82
16,Cc1cccc(CN2CCc3ncnc(-c4ccsc4)c3CC2)n1,53.2
17,Cc1ccc(CN2CCc3[nH]nc(C(=O)N(C)C)c3C2)o1,6.27
18,O=C(c1ccc(=O)[nH]n1)N1CCC(CN2CCOCC2)CC1,-40.5
19,CCN(CC)CCCNC(=O)c1nn(CC)cc1Cl,35.8
20,Cn1cc(CN2CCC3(CCCN3S(C)(=O)=O)CC2)cn1,53.5
21,COCc1nc(-c2ccc(S(=O)(=O)N3CCCC3)cc2)cs1,61
22,Cc1cnccc1CN1Cc2ccccc2OC2(CCC(CO)CC2)C1 (centres undefined),41.2
23,CC(c1nc(C2CC2)no1)N1CCN(CC(=O)N2CCOCC2)CC1 (centres undefined),10.7
24,O=C(CC1CC1)N1C[C@H]2CCN[C@H]2C1,24.6
25,CN(Cc1ccc(F)cc1)CC1(O)CCN(C(=O)c2ccncc2)C1 (centres undefined),27.8
26,CN1CCN(Cc2cnc3n2CCN(C(=O)c2ccncc2)C3)CC1,42.7

row,SMILES,INHIBITION [%]
1,c1ccc(Cc2nc(CNCCn3cccn3)cs2)cc1,21.5
2,N#Cc1cccc(S(=O)(=O)NC(=O)c2csc(-c3ccco3)n2)c1,24.3
3,CC(NC(=O)CCS(=O)(=O)C1CCCC1)c1nc(-c2ccccc2)c[nH]1 (centres undefined),4.81
4,Cc1ccc(N2CCC3(CCN(Cc4nccs4)CC3)CC2)nn1,26.5
5,CCc1cnc(NCCS(=O)(=O)CC(C)C)nc1,53.7
6,COc1cccc(CN2CC[C@H](c3nnc(-c4ccco4)o3)C2)c1,-26.1
7,CCn1ccnc1CNC1CC(=O)N(CCc2cccc(Cl)c2)C1 (centres undefined),-6.39
8,CN(Cc1ccsc1)C(=O)Nc1ccc(N2CCCC2)nc1,15.3
9,O=C(CCc1nc(C2CC2)no1)c1ccc(F)c(F)c1,-2.43
10,CS(=O)(=O)N1CC2(CCN(C(=O)c3csnn3)CC2)c2ccccc21,13.7
11,CCN(Cc1noc(C2CCC2)n1)C(=O)c1cn2ccsc2n1,30
12,CCn1c(CC2CCN(C(=O)C3COCCO3)CC2)nn(C)c1=O (centres undefined),9.56
13,Cc1noc(C)c1-c1cncc(C2CCCN2Cc2ncc[nH]2)n1 (centres undefined),47.2
14,CN(C)CCN1CCN(C)c2nc(-c3ccccc3)ncc2C1=O,59
15,COc1ccc(NC(=O)N2CCCCC2c2ncc[nH]2)cc1 (centres undefined),11.2
16,O=C(NCCC1=CCCCC1)NCc1nnc2n1CCC2,40.3
17,Cc1ccccc1C(=O)NC[C@@H]1CCN(C(=O)CN2CCCC2)C[C@H]1O,44.3
18,COc1cc(C(=O)NCCS(=O)(=O)N(C)C)c2ccccc2n1,52.9
19,Cc1c(-c2cccs2)nn2c(=O)c3c([nH]c12)CN(C(=O)C1CC1)C3,43.7
20,N#Cc1ccc(NC2CCN(c3ncccn3)CC2)cc1Cl,28.7
21,Cc1nc(NCc2cccc(F)c2)cc(C2CCNCC2)n1,24.8
22,Cc1ccc(-c2nc(CN(C)C3CCS(=O)(=O)C3)cs2)o1 (centres undefined),57.7
23,CS(=O)(=O)c1ccc2c(c1)N(C(=O)Cc1ccc(F)cc1)CCC2,47.7
24,Cn1nnc2c1CCN(S(C)(=O)=O)C2COCC1CC1 (centres undefined),57.1
25,CC(=O)N1CCC(c2nccnc2Oc2ccccc2)CC1,39.2
26,CCN(C)CC(C)Cn1cnc(-c2ccccc2)c1C (centres undefined),-107

row,SMILES,INHIBITION [%]
1,O=C(NCc1cnc2n1CCN(CC1CC1)C2)C1CC1,-30
2,c1ccc(OC2COC3(CCN(CC4CC4)CC3)C2)nc1 (centres undefined),53.2
3,Cc1ccc(CNC(C)c2nnc3n2CCCC3)o1 (centres undefined),-4.48
4,Cn1cc(CN2CCc3ncnc(N4CCCC4)c3CC2)cn1,30.5
5,Cc1n[nH]c(C)c1C1COCCN1C(=O)c1cccc(F)c1F (centres undefined),-0.25
6,Cc1ccc(S(=O)(=O)N[C@H](CO)C(C)C)cc1N(C)C,6.94
7,Cc1cccc(S(=O)(=O)N2C[C@@H]3C[C@H](C(=O)NC4CCC4)[C@H](C2)O3)c1,5.36
8,Cc1nc(COC[C@H]2CCC[C@]23CN(CC2CC2)CCO3)cs1,54.4
9,CCc1c(C)nc2n(c1=O)CC(C(=O)Nc1ncccc1C)CS2 (centres undefined),-0.621
10,Cc1csc(NC(=O)[C@@H]2C[C@H]3[C@H](CCN3S(C)(=O)=O)O2)n1,61.3
11,Cn1ccc(CN2CCC(COC3CCCC3)CC2)cc1=O,58
12,O=C(NCc1cnc2n1CCN(Cc1nccs1)C2)c1ccno1,23.1
13,Cc1ccc(CN(C)Cc2ncc(C(C)(C)C)o2)o1,46.4
14,O=C(NCC1CC1)C1=NOC2(CCN(S(=O)(=O)c3ccc(F)cc3)C2)C1 (centres undefined),-19.1
15,Cc1noc(C)c1S(=O)(=O)NC(=O)COc1ccc(C(C)C)cc1,4.1
16,CCC(CO)Nc1nc(C(F)F)nc2ccccc12 (centres undefined),8.41
17,CCn1cc2c(n1)CN(Cc1ccoc1)CC2COCC1CC1 (centres undefined),9.54
18,COC(=O)c1cc(OCC2CCC2)cc(C(=O)NC2CCC(O)CC2)c1 (centres undefined),7.12
19,O=C(CN1C[C@@H]2CC[C@H]1CN(Cc1ccccn1)C2)Nc1ccccc1,43.7
20,Cc1cccc(CN2CCCCC2c2n[nH]cc2-c2cc(C)no2)c1 (centres undefined),31.3
21,CN1CC(c2ccccc2)CC2(CCN(C(=O)c3cccnn3)CC2)C1 (centres undefined),81.2
22,CCn1ncc(CN(C)C(=O)c2ccn(C)n2)c1C,30
23,CN1CCOC(CNCc2ccc(OCc3ccccn3)cc2)C1 (centres undefined),-38.7
24,O=c1c(NCCNCCO)c(N2CCN(c3ccc(F)cc3)CC2)c1=O,23
25,COc1ccccc1CN1CC[C@H]2C[C@@H](C(=O)N3CCCC3)O[C@H]2C1,-16.6
26,Cn1c(Cn2cccn2)nnc1C1CCN(Cc2ccccc2Cl)CC1,-10.9

row,SMILES,INHIBITION [%]
1,Cc1ccc(Nc2nccc(C3CN(CC(N)=O)C3)n2)nc1,46.6
2,CSc1ncc(C(=O)N2CCN(c3ccccc3C)CC2C)cn1 (centres undefined),44.8
3,Cc1nc(O)c2nnn(C[C@H]3CCCN3C(=O)C3CCCC3)c2n1,30.4
4,Cc1nccn1-c1ccc(CNC(=O)c2ccc(O)nc2)cn1,38.3
5,CC(C)NC(=O)COc1cccc(-c2nc(C(C)C)no2)c1,26.8
6,O=C(NC1CCS(=O)(=O)C1)c1cn(C2CC2)c(=O)c2ccccc12 (centres undefined),43.9
7,O=C(c1ccco1)N1CCCC(c2cc(C(F)F)n3ncnc3n2)C1 (centres undefined),14.8
8,CC(=O)OC1CN(c2nc3c(C(F)(F)F)cccc3s2)C1,-107
9,CC(=O)c1cnc(NCCCN2CCOCC2)nc1C,-4.96
10,Cc1cnn(CCNCc2nc(-c3ccccn3)no2)c1,-50.5
11,CCOc1cc(CNC(=O)C(C#N)c2nc(C)cs2)ccc1OC(F)F (centres undefined),42.8
12,CCN(C)S(=O)(=O)N(Cc1cscn1)c1ccccc1,66.4
13,Cc1ccc(-c2snnc2C(=O)NCCCO)cc1,-19.7
14,CC(C)(C)C(=O)N1CCC(n2nc(-c3ccco3)ccc2=O)CC1,-4.51
15,CCc1nn(C)c2[nH]nc(NC(=O)c3ccccc3COC)c12,33.7
16,CC(c1ccco1)N(C)Cc1cc2cc3c(cc2[nH]c1=O)OCO3 (centres undefined),16.9
17,CC(C)N1CCc2ncn(C(C)C)c2C1C(=O)NCCN1CCCC1 (centres undefined),30.5
18,CC1(C)CNC(=O)c2nc(CCN3CCCCC3CO)[nH]c2C1 (centres undefined),24.4
19,O=C(NCc1ccc2c(c1)OCO2)Nc1cccnc1N1CCCC1,-4.94
20,Cc1ncccc1C(=O)NCC(C)Oc1ccc(F)cc1 (centres undefined),10.1
21,CCCC(=O)NC1CCN(c2ccccc2S(=O)(=O)CC)CC1,58.5
22,CN(C)CCN1C[C@@H]2CN(S(=O)(=O)c3cccs3)C[C@@H]2C1=O,-9.74
23,Cc1ccc(CN(CCCn2ccnc2)Cc2cccs2)s1,82.1
24,Fc1cnc(N2CCCC3(CCN(Cc4ccco4)C3)C2)nc1 (centres undefined),-3.88
25,CCCS(=O)(=O)N1CCN(c2ccnc(N3CCCC3)n2)CC1,30.1
26,Cc1nc(N2CCC3(CCCNC3=O)C2)nc2c1CCCC2 (centres undefined),47.5
